This is a sample that favours compounds with a hit; in the whole collection about 4.1% have one here.
DAX1 inh-1: DAX1 (NR0B1) inhibition, primary screen; AID 652010; HEK293T StAR-luciferase reporter, SF-1/DAX-1 repression relief; 370,000 tested, 1.1% active; inhibition, % at 6.8 µM;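 active = inhibition above the mean over all tested compounds plus 3 SD, cut at about 3.6% in these data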;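 also: 0% = DAX-1 cells with DMSO and 100% = cells lacking DAX-1 with DMSO; higher inhibition means more luminescence from relief of DAX-1 repression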
hgDAF-12 ag: hgDAF-12 agonism, primary luciferase screen. HEK293 GAL4-hgDAF12 UAS-luciferase reporter, agonist luminescence; normalized to butyrate control. activation, % at 6.8 µM. 370,000 tested, 1.8% active;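 active = activation above a cutoff set at the mean of all screened compounds plus 3 SD, cut at about 10% in these data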;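 also: 0% = DMSO wells and 100% = sodium butyrate wells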
ssDAF-12 act: activators of S. stercoralis DAF-12 nuclear receptor. HEK293 ssDAF-12/GRIP1 lit1-tk-luc reporter, luminescence; % of 3 µM dafachronic acid response. activation, % at 6.8 µM. 370,000 tested, 1% active;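 active = activation above the mean over all tested compounds plus 3 SD, cut at about 0.9% in these data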;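 also: 0% = DMSO-only wells and 100% = 3 µM delta7-dafachronic acid wells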
hcDAF-12 act: activators of H. contortus DAF-12 nuclear receptor; HEK293 hcDAF-12 lit1-tk-luc reporter, luminescence; 0% DMSO, 100% Δ7-dafachronic acid; 370,000 tested, 1.4% active; activation, % at 6.8 µM; AID 652067;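 active = activation above the mean of all tested compounds plus 3 SD, cut at about 5.5% in these data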;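 also: 100% = response to 3 µM Δ7-dafachronic acid high control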
DAX1 inh-2: NR0B1 (DAX1) inhibition. HEK293 Gal4-DAX1 luciferase reporter, luminescence. 340,000 tested, 0.99% active. P51843. inhibition, % at 6.75 µM. AID 504766;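 active = inhibition above the mean over all tested compounds plus 3 SD, cut at about 4.2% in these data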;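 also: 0% = DAX1-transfected cells with DMSO and 100% = empty-vector control cells with DMSO; inhibition shows as a rise in luminescence from relieved DAX1 repression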
Target sequence (P51843 207-470 limits assumed): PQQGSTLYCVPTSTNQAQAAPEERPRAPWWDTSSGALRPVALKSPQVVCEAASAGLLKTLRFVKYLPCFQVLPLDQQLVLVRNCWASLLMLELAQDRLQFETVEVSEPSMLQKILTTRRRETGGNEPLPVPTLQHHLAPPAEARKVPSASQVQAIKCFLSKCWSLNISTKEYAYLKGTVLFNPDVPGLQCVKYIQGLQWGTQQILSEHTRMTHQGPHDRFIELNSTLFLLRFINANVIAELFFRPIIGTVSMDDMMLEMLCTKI
DAX1 conf: confirmation of human DAX1 (NR0B1) inhibitors; shares compounds with DAX1 inh-1; HEK293T StAR-promoter luciferase reporter, SF-1/DAX-1 repression; inhibition, % at 6.8 µM; 2,400 tested, 87% active; AID 652134;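 active = inhibition above the average of every tested compound plus 3 SD, cut at about 3.8% in these data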;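 also: 0% = DAX-1 cells with DMSO and 100% = no DAX-1 control cells with DMSO; active compounds raise luminescence by relieving repression of the StAR reporter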
SF1 AF2mut Luc: nonselective inhibitor or artifact in SF-1 mutant DAX1 counter-screen | HEK293 StAR-luciferase, SF-1 AF2 mutant, luminescence | shares compounds with DAX1 inh-1 | inhibition, % at 6.8 µM | 2,400 tested, 78% active;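 active = inhibition above the mean of all tested compounds plus 3 SD, cut at about 3% in these data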;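 also: 0% = DAX-1 transfected cells with DMSO and 100% = cells without DAX-1 with DMSO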
LXR ag: counter-screen for hcDAF-12 agonists: agonists of human LXR-beta | shares compounds with hcDAF-12 act | HEK293 Gal4-LXR tk-luc reporter, luminescence, 24 h; normalized: DMSO 0%, positive control 100% | activation, % at 6.8 µM | 3,400 tested, under 10 active | AID 743027;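 active = mean percent activation of the reporter above a cutoff set as the average over tested compounds plus their standard deviation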
hcDAF12 conf: hcDAF-12 agonism, confirmation assay. shares compounds with hcDAF-12 act. HEK293 hcDAF-12 lit1-tk-luc reporter, luminescence; % of Δ7-dafachronic acid response. activation, % at 6.8 µM. 3,400 tested, 61% active. AID 743032;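 active = mean activation across triplicate tests above the threshold derived from the earlier primary screen, cut at about 5.5% in these data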;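 also: 0% = DMSO only wells and 100% = 3 µM Δ7-dafachronic acid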
hgDAF12 ag: confirmation of H. glycines DAF-12 agonists. shares compounds with hgDAF-12 ag. activation, % at 6.8 µM. 3,300 tested, 80% active. HEK293 GAL4-hgDAF12 luciferase reporter, agonist mode; percent of butyrate response;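 active = mean activation over triplicate wells above the hit cutoff derived from the earlier primary screen, cut at about 11% in these data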;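 also: 0% = DMSO low control and 100% = 2 mM sodium butyrate high control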
LXRb DAF12 ctr: LXR-beta agonism as DAF-12 counter-screen; shares compounds with hgDAF-12 ag; HEK293 Gal4-LXR luciferase reporter, 24 h; activation, % at 6.8 µM; 3,300 tested, under 10 active; AID 743051;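 active = mean activation of the triplicate above a set limit carried over from the primary screen, none filed active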
* marks the source's active call; other numbers are inactive results; nt = no result given.

SMILES	DAX1 inh-1	hgDAF-12 ag	ssDAF-12 act	hcDAF-12 act	DAX1 inh-2	DAX1 conf	SF1 AF2mut Luc	LXR ag	hcDAF12 conf	hgDAF12 ag	LXRb DAF12 ctr
COc1cc(/C=C/c2nc3ccccc3c(=O)[nH]2)cc(OC)c1OC	0	5	-1	-1	-3	nt	nt	nt	nt	nt	nt
Cc1nc2ccc(NC(=O)c3ccc4ccccc4n3)cc2s1	1	3	-1	3	1	nt	nt	nt	nt	nt	nt
CC(C)C(=O)Nc1ccc(C=C2C=Cc3ccccc32)cc1	5.5*	17*	0.9*	3	nt	8.8*	5.0*	nt	nt	20*	1
Cc1c(Cl)cccc1NC(=O)c1ccco1	0	0	-1	-1	0	nt	nt	nt	nt	nt	nt
Cc1ccc(-c2cnc3c(Cl)c(C)nn3c2)cc1	6.6*	24*	1	5	3	0	-5	nt	nt	18*	1
CC(C)Cc1ccc(-c2cc3nc(NCCCn4ccnc4)ccn3n2)cc1	5.5*	15*	-1	6.1*	nt	7.6*	5.1*	nt	nt	11*	0
COC(=O)[C@]12C[C@H](CC(=O)NCc3cccs3)C(=O)N(Cc3ccc(Cl)cc3Cl)C1=C[C@H](C(C)(C)C)O[C@@H]2C	-2	0	-1	-1	nt	nt	nt	nt	nt	nt	nt
Cc1ccc2nc(-c3ccc(F)cc3)c(Cc3ccccc3C(F)(F)F)n2c1	4.7*	14*	1.7*	5	nt	2	4.6*	nt	nt	6	0
Cc1cc(C)nc(SCc2cn3ccccc3n2)n1	0	-2	-1	-1	0	nt	nt	nt	nt	nt	nt
CC(=O)N/N=C\c1cccc(OC/C=C/c2ccccc2)c1	10*	14*	0	3	-2	8.9*	5.2*	nt	nt	16*	1
O=C(NCC(c1ccccc1)c1ccccc1)[C@H](Cc1c[nH]c2ccccc12)NC1(C(=O)NC2CCCCC2)CCCC1	nt	-1	-2	1	nt	nt	nt	nt	nt	nt	nt
O=C(OCC(=O)N1CCc2ccccc2C1)c1c(F)cccc1Cl	5.6*	16*	0	4	2	10*	7.3*	nt	nt	18*	1
Cc1cc(OCCCC(=O)NC2=NCCS2)ccc1Cl	1	3	-1	1	-2	nt	nt	nt	nt	nt	nt
O=C(N=c1nc2ccccn2s1)c1ccccc1	5.2*	22*	1.1*	11*	3	11*	3	2	13*	8	1
COc1ccc2nc(SCC(=O)NC3CCCC3)c(C)cc2c1	-1	1	-1	-2	1	nt	nt	nt	nt	nt	nt
Oc1ccc(-c2nnc(-c3ccc(O)cc3)nn2)cc1	5.5*	15*	1	6.5*	-1	13*	8.4*	nt	nt	21*	1
O=C(Nc1ccc(Cl)cc1)c1ccc(Br)cc1F	7.5*	18*	1	9.6*	4	11*	7.5*	1	6	20*	1
CCOC(=O)Cc1csc(NS(=O)(=O)c2cccc([N+](=O)[O-])c2)n1	0	0	-1	1	0	nt	nt	nt	nt	nt	nt
COc1ccc(Br)cc1C1Nc2cccc3cccc(c23)N1	0	1	-1	0	1	nt	nt	nt	nt	nt	nt
Cc1ccc(Cc2c(-c3ccc(F)cc3)nc3cc(C)ccn23)cc1	6.6*	17*	0	2	3	0	0	nt	nt	7	0

Screening data from PubChem.
